Assay [1] in a line: Primary qHTS for small molecule stabilizers of the endoplasmic reticulum resident proteome: Secreted ER Calcium Modulated Protein (SERCaMP) assay (AID 1508630). The note with it: SH-SY5Y GLuc-SERCaMP (Gaussia luciferase released on ER calcium loss) secretion, thapsigargin, luminescence; series mostly up to 38.4 µM. Summed up:
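The SH-SY5Y reporter protocol was run at 3 concentrations up to 38.3 uM (primary) or 11 concentrations (follow-up): 16 h compound, 100 nM thapsigargin for 4 h, then extracellular luciferase luminescence.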
In general terms: In qHTS, concentration-response curves come from the screen itself.

Assay [2] can be described thus: A High-Content qHTS Against Drug Library for the Identification of Small Molecules that Inhibit DYT1 Early Onset Primary Dystonia-Associated Cell Pathology (AID 1645839; calls by dose curve; further: potency means the concentration at half of the fitted maximal effect). The note with it: HEK293 Flp-In EGFP-delE TorsinA, punctate imaging, 48 h; series mostly up to 46.1 µM. Summed up:
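High-content imaging quantified EGFP-TorsinA mislocalization in HEK293-derived cells inducibly expressing DYT1 mutant torsinA, after 48 h exposure to compound given together with tetracycline induction. Cell count served as a toxicity channel alongside %pathology.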

Assay [3] has as its target Cytochrome P450 2D6 (Homo sapiens) (UniProt P10635). The experiment in a line: Cytochrome P450 family 2 subfamily D member 6 (CYP2D6) small molecule antagonists: luciferase biochemical (cell-free) qHTS assay (AID 1645840; active means well fitted curve in the direction sought with a large enough effect in the repeat runs; an effect the other way counts as inactive or inconclusive; further: nearly all actives have a fitted effect of over 55% in size; further: potency means the concentration at half of the fitted maximal effect). The conditions noted are these: P450-Glo CYP2D6 enzyme, luciferin luminescence, 1 h; series mostly up to 57.4 µM. Summed up:
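P450-Glo CYP2D6 system: proluciferin substrate converted by enzyme to luciferin, read by luminescence proportional to activity. Enzyme-substrate mix with compound 10 min at room temperature, then NADPH regeneration 1 h before detection reagent.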

The target of assay [4] is Cytochrome P450 2C9 (Homo sapiens) (UniProt P11712). The experiment in a line: Cytochrome P450 family 2 subfamily C member 9 (CYP2C9) small molecule antagonists: luciferase biochemical (cell-free) qHTS assay (AID 1645842; active means well fitted curve in the direction sought with a large enough effect in the repeat runs; an effect the other way counts as inactive or inconclusive; further: nearly all actives have a fitted effect of over 55% in size; further: potency means the concentration at half of the fitted maximal effect). The conditions noted are these: P450-Glo CYP2C9 enzyme assay, luciferin luminescence; series mostly up to 57.4 µM. Summed up:
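P450-Glo CYP2C9 system: proluciferin substrate with enzyme in mix containing 0.4% BSA, 10 min at room temperature, then NADPH regeneration solution added and incubated 1 h at 37C. Detection reagent stopped reaction; luminescence read after 20 min as RLU.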

A short description of assay [5]: Primary qHTS for inhibitors of nuclear receptor binding SET domain protein 2 (NSD2) in an isogenic RCH-ACV NSD2 p.E1099K mutant (9B) (AID 1645876). Further: nearly all actives have a fitted effect of over 70% in size. Further: potency means the concentration at half of the fitted maximal effect. The conditions noted are these: RCH-ACV (leukaemia line) NSD2 E1099K (9B) viability, CellTiter-Glo, 72 h; series mostly up to 44.9 µM.

Results filed as inconclusive are left out. The source made the active and inactive calls. Unless noted, the call rests on the fitted dose curve; in most records, active means well fitted curve in the direction sought with a large enough effect; inconclusive means small, poorly fitted or top-dose-only effect, or another doubt; inactive means no such curve, though single readings can be large; an effect the other way counts as inactive or inconclusive.

Sequence of Cytochrome P450 2D6 (Homo sapiens) (P10635 whole entry, looked up): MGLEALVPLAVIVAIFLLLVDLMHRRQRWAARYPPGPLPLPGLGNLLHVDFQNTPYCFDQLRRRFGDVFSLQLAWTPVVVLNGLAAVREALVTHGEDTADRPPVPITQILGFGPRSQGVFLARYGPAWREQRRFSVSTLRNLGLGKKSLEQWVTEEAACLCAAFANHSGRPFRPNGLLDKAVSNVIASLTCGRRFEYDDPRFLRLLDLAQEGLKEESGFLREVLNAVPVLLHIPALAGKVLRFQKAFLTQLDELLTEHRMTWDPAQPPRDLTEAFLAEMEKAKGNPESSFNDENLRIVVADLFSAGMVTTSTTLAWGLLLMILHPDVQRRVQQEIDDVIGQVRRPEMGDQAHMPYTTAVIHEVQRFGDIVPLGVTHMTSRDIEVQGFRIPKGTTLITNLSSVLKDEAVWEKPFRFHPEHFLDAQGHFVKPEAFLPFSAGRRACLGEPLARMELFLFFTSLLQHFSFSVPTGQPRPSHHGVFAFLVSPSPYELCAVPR
Sequence of Cytochrome P450 2C9 (Homo sapiens) (P11712 whole entry, looked up): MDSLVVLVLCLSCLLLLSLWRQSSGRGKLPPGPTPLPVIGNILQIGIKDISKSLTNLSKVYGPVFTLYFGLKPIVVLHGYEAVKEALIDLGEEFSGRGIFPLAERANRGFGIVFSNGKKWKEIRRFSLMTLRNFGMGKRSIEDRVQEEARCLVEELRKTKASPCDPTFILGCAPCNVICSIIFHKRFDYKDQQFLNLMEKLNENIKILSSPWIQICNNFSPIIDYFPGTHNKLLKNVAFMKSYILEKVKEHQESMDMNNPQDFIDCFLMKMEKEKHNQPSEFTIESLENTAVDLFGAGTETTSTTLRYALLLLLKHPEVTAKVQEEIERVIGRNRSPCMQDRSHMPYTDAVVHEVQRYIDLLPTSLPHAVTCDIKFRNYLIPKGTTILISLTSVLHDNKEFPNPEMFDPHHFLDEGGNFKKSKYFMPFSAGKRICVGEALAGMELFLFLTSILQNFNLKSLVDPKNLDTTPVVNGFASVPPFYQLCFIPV

For `OCCCc1ccccc1`, the Potency result in assay [1], in assay [2], in assay [3], in assay [4] and in assay [5] was “inactive” throughout.

`C[C@@H]1CCC[C@H](C)N1CCCC(O)(c1ccccc1)c1ccccn1` (some centres undefined): the Potency entry in assay [1], in assay [2], in assay [4] and in assay [5] was “inactive” each time. The Potency in assay [3] was 0.871 µM (active).

Take `O=[N+]([O-])c1nccn1CO[C@@H](CO)[C@H](O)CO`: the Potency result in assay [1], in assay [2], in assay [3], in assay [4] and in assay [5] was “inactive” each time.

Regarding `OC1(c2ccccc2)CCNCC1`, the Potency result in assay [1], in assay [2], in assay [4] and in assay [5] was “inactive” each time. For the same compound, the Potency in assay [3] is 27.5 µM (active).

With `O=C1NCCN1CCN1CCC(c2cn(-c3ccc(F)cc3)c3ccc(Cl)cc23)CC1`, the Potency entry in assay [1] is “inactive”. Also, the Potency in assay [2] is 11.2 µM (active); in assay [3], 1.55 µM (active); in assay [5] it was 3.76 µM (active).

Take `CCCC(=O)O[C@]1(C(=O)CC)CC[C@H]2[C@@H]3CCC4=CC(=O)CC[C@]4(C)[C@H]3[C@@H](O)C[C@@]21C`: the Potency entry in assay [1], in assay [2] and in assay [5] was “inactive” throughout. In addition, the Potency in assay [3] is 12.3 µM (active); in assay [4], 17.4 µM (active).

Turning to `C[C@H]1NCc2cc(-c3ccc4c(=O)c(C(=O)O)cn(C5CC5)c4c3OC(F)F)ccc21`, the Potency entry in assay [1], in assay [2], in assay [3], in assay [4] and in assay [5] was “inactive” in each case.

Take `CN1Cc2cc(C(=O)N3CCC(C4CCNCC4)CC3)ccc2N[C@@H](CC(=O)O)C1=O`: the Potency entry in assay [1], in assay [2], in assay [3], in assay [4] and in assay [5] was “inactive” each time.

Values taken from PubChem BioAssay (NCATS).
